How the values were obtained:
Details in all cases: concentration: 1 μM, replicates: in singlicate; n = 1
ACVR1B = test system: ACVR1B
ACVR1 = test system: ACVR1
ACVR2A = test system: ACVR2A
ACVR2B = test system: ACVR2B
ACVRL1 = test system: ACVRL1
ADCK3 = test system: T1, ADCK3
T1 construct: gene CABC1

ADCK4 = test system: ADCK4
AKT1 = test system: AKT1
AKT2 = test system: AKT2
AKT3 = test system: AKT3
ALK = test system: ALK
AMPK-alpha1 = test system: T2, AMPK-alpha1
T2 construct: gene PRKAA1

AMPK-alpha2 = test system: T3, AMPK-alpha2
T3 construct: gene PRKAA2

ANKK1 = test system: ANKK1
ARK5 = test system: T4, ARK5
T4 construct: gene NUAK1

ASK1 = test system: T5, ASK1
T5 construct: gene MAP3K5

ASK2 = test system: T6, ASK2
T6 construct: gene MAP3K6

AURKA = test system: AURKA
AURKB = test system: AURKB
AURKC = test system: AURKC
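Further: KINOMEscan kinase panel screen.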

| SMILES | %Inh (ACVR1B) | %Inh (ACVR1) | %Inh (ACVR2A) | %Inh (ACVR2B) | %Inh (ACVRL1) | %Inh (ADCK3) | %Inh (ADCK4) | %Inh (AKT1) | %Inh (AKT2) | %Inh (AKT3) | %Inh (ALK) | %Inh (AMPK-alpha1) | %Inh (AMPK-alpha2) | %Inh (ANKK1) | %Inh (ARK5) | %Inh (ASK1) | %Inh (ASK2) | %Inh (AURKA) | %Inh (AURKB) | %Inh (AURKC) |
| --- | --- | --- | --- | --- | --- | --- | --- | --- | --- | --- | --- | --- | --- | --- | --- | --- | --- | --- | --- | --- |
| O=C(Nc1n[nH]c2nc(-c3ccccc3)c(Br)cc12)C1CC1 [SB-708998] | 0% | 21% | 24% | 7% | 21% | 4% | 1% | 7% | 4% | 0% | 1% | 12% | 18% | 14% | 0% | 0% | 0% | 7% | 4% | 36% |
| CCc1ccc(-c2ccc3c(c2)-c2nn(C)cc2S(=O)(=O)N3C)cc1 | 0% | 0% | 21% | 1% | 0% | 0% | 0% | 0% | 3% | 0% | 10% | 0% | 9% | 0% | 13% | 0% | 0% | 0% | 6% | 0% |
| Nc1ncnc2c1ncn2-c1cccc(F)c1 [SKF-97560] | 0% | 1% | 0% | 0% | 0% | 21% | 0% | 9% | 12% | 0% | 43% | 0% | 0% | 17% | 2% | 18% | 35% | 0% | 6% | 0% |
| CN(C)c1cc(-c2ccc3c(N)n[nH]c3c2)nc(N)n1 [GSK2219329] | 0% | 0% | 0% | 1% | 0% | 9% | 23% | 0% | 0% | 0% | 0% | 0% | 11% | 10% | 0% | 0% | 0% | 0% | 10% | 9% |
| COc1cc(Nc2nccc(N3CCC(NC(=O)C4COc5ccccc5O4)C3)n2)cc(OC)c1OC (stereo not drawn) [GSK1379761] | 0% | 20% | 22% | 13% | 0% | 10% | 65% | 0% | 9% | 0% | 18% | 11% | 0% | 24% | 2% | 0% | 5% | 51% | 72% | 75% |
| Nc1nc(N)c2nc(-c3ccccc3)[nH]c2n1 [SKF-12778] | 18% | 6% | 27% | 26% | 3% | 0% | 22% | 15% | 8% | 15% | 0% | 17% | 14% | 63% | 73% | 7% | 15% | 3% | 13% | 1% |
| Cc1cc(Nc2nc(-c3cccc(C)n3)nc3ccccc23)ccn1 [GW872411] | 73% | 0% | 2% | 13% | 0% | 0% | 0% | 0% | 0% | 2% | 0% | 0% | 0% | 0% | 9% | 0% | 0% | 3% | 14% | 0% |
| O=C1NC(=O)C(c2ccccc2)=C1Nc1cccc(O)c1 [SB-390534] | 0% | 22% | 0% | 0% | 0% | 0% | 0% | 0% | 0% | 0% | 0% | 0% | 0% | 0% | 0% | 0% | 4% | 12% | 35% | 0% |
| CC(C)(C)c1ccc(C(=O)Nc2cn3cc(-c4ccccc4)ccc3n2)cc1 | 0% | 5% | 0% | 0% | 5% | 25% | 0% | 0% | 0% | 0% | 0% | 0% | 0% | 0% | 13% | 40% | 0% | 48% | 51% | 0% |
| Nc1n[nH]c2nnc(-c3ccccc3)c(-c3ccccc3)c12 [GW554060] | 0% | 21% | 0% | 0% | 0% | 27% | 36% | 0% | 16% | 0% | 35% | 0% | 14% | 0% | 9% | 0% | 4% | 0% | 35% | 13% |
| COc1cc(OC)cc(-c2cc3cnc(N)nc3nc2NC(=O)NC(C)(C)C)c1 | 10% | 0% | 0% | 0% | 0% | 0% | 0% | 4% | 11% | 24% | 0% | 0% | 15% | 0% | 0% | 0% | 0% | 0% | 0% | 0% |
| Cc1ccccc1COc1cc(-n2cnc3cc(Cl)ccc32)sc1C(N)=O [GW813349] | 0% | 0% | 10% | 19% | 3% | 12% | 0% | 0% | 3% | 6% | 23% | 0% | 3% | 26% | 0% | 18% | 0% | 26% | 2% | 31% |
| Fc1cccc(CSc2nnc(-c3ccc4c(c3)CCO4)o2)c1 | 17% | 0% | 0% | 0% | 0% | 0% | 6% | 12% | 14% | 0% | 79% | 13% | 17% | 35% | 11% | 11% | 22% | 9% | 20% | 0% |
| Cc1ccc(Oc2ccc(Nc3ncnc4cc[nH]c34)cc2C)cn1 | 27% | 2% | 0% | 0% | 0% | 16% | 0% | 17% | 0% | 0% | 7% | 0% | 14% | 5% | 0% | 0% | 0% | 20% | 0% | 10% |
| CCS(=O)(=O)c1ccc(OC)c(Nc2ncc(-c3ccc(F)cc3)o2)c1.Cl [GW591947] | 0% | 0% | 0% | 0% | 0% | 1% | 15% | 0% | 0% | 9% | 22% | 8% | 17% | 7% | 3% | 0% | 0% | 3% | 0% | 26% |

— publication PMC5540273 (PLoS ONE, 2017)
